Results reported in PubChem BioAssay (NCI).
“And” between values parts separate entries of the source, which are not always exact repeats. Identical values can stand only once. Compounds without any hit were thinned out: in the full panel of roughly 83,000, 20% have a hit.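 Treatment: one concentration, 48 hours, 96-well format. Scoring: percent growth, with anything below 10 considered active.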 The source made the active and inactive calls.

test system: HL-60(TB) leukemia; assay: NCI-60 one-dose screen, 48 h (100 = growth as untreated, 0 = no growth, -100 = all killed); conditions: 10 µM unless noted

Compound	growth
C=C(C)[C@@H]1CC[C@]2(C)[C@H](CC=C3[C@@H]4CC(C)(C)CC[C@]4(C(=O)NCC#CCN4CCN(C)CC4)CC[C@]32C)[C@@]1(C)CCC#N	-47.9% (active)
N#C/C(=C\c1ccc(-c2ccc(F)cc2)o1)C(=O)Nc1ncc(Cc2ccc(Cl)cc2Cl)s1	22.5% (inactive)
CCOC(=O)c1c(N)c(C#N)cn1Cc1ccc(Cl)cc1Cl	60.6% (inactive)
CS(=O)(=O)c1ccc(/C(=N/N=C(N)N)c2ccc(F)cc2)cc1	97.8% (inactive)
O=C1/C(=C/c2ccccc2[N+](=O)[O-])Oc2ccc(O)cc21	24.3% (inactive)
CC1CCc2c(sc3nc(SCC(=O)N/N=C/c4cccc(O)c4O)n(-c4ccccc4)c(=O)c23)C1 (stereo not drawn)	93.6% (inactive)
CCOC(=O)c1c(Nc2ccccc2)nn2c(-c3ccc(Br)cc3)ccnc12	90.6% (inactive)
Cc1ccc(-n2cc(/C=C/C(=O)c3ccc(O)cc3)c(-c3ccc(S(C)(=O)=O)cc3)n2)cc1	27.5% (inactive)
CC(=O)Nc1ccccc1-c1nc2ccccc2s1	99.5% (inactive)
O=C(NCCNc1cc(-c2cn(-c3ccccc3)nc2-c2cccc(O)c2)ccn1)Nc1ccc(Cl)c(C(F)(F)F)c1	84.2% (inactive)
CC(=O)OCCCCN1C=C/C(=C\C(=O)n2ccc3ccccc32)c2ccccc21	98.6% (inactive)
CCOC(=O)C1=C(C)N=C2Sc3ccccc3N2C1c1ccccc1 (stereo not drawn)	61.9% (inactive)
COc1cc(-c2nc(-c3ccccc3)[nH]c2-c2ccnc(NCCCNS(=O)(=O)c3ccc(C(F)(F)F)cc3)n2)ccc1Cl	13.9% (inactive) and 37.8% (inactive)
